Reference: PubChem BioAssay
Values without a mark were called inactive. Activity calls are given as the source filed them. Unless noted, no stated cut-off is given here; in the data, active means inhibition above about 36%; inactive means the rest.

How the values were obtained:
[1] = system: transactivating tegument protein VP16 (Human herpesvirus 1); assay: compounds suppressing VP16-driven luciferase signal – cell-based, luminescence, single concentration, counter-screen for SRC2 inhibitor project (AID 652007); details: cell-based VP16 transactivation luciferase reporter, at 8.9 µM, active compounds read high
[2] = molecular target: Nuclear receptor coactivator 2 (Homo sapiens) (UniProt Q15596); assay: inhibition of GAL4-SRC2 driven luciferase expression – cell-based, luminescence, HEK293, triplicate, confirmation (AID 652008;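 active means mean inhibition above 46.5%, the solvent-only control mean plus 3 SD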;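 further: 0% = DMSO-treated cells and 100% = Gossypol at 36 µM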); details: HEK293 GAL4-SRC2 luciferase reporter, at 8.9 µM, active compounds read high
Chain of Nuclear receptor coactivator 2 (Homo sapiens) (Q15596 whole entry, looked up, the tested form may be a part): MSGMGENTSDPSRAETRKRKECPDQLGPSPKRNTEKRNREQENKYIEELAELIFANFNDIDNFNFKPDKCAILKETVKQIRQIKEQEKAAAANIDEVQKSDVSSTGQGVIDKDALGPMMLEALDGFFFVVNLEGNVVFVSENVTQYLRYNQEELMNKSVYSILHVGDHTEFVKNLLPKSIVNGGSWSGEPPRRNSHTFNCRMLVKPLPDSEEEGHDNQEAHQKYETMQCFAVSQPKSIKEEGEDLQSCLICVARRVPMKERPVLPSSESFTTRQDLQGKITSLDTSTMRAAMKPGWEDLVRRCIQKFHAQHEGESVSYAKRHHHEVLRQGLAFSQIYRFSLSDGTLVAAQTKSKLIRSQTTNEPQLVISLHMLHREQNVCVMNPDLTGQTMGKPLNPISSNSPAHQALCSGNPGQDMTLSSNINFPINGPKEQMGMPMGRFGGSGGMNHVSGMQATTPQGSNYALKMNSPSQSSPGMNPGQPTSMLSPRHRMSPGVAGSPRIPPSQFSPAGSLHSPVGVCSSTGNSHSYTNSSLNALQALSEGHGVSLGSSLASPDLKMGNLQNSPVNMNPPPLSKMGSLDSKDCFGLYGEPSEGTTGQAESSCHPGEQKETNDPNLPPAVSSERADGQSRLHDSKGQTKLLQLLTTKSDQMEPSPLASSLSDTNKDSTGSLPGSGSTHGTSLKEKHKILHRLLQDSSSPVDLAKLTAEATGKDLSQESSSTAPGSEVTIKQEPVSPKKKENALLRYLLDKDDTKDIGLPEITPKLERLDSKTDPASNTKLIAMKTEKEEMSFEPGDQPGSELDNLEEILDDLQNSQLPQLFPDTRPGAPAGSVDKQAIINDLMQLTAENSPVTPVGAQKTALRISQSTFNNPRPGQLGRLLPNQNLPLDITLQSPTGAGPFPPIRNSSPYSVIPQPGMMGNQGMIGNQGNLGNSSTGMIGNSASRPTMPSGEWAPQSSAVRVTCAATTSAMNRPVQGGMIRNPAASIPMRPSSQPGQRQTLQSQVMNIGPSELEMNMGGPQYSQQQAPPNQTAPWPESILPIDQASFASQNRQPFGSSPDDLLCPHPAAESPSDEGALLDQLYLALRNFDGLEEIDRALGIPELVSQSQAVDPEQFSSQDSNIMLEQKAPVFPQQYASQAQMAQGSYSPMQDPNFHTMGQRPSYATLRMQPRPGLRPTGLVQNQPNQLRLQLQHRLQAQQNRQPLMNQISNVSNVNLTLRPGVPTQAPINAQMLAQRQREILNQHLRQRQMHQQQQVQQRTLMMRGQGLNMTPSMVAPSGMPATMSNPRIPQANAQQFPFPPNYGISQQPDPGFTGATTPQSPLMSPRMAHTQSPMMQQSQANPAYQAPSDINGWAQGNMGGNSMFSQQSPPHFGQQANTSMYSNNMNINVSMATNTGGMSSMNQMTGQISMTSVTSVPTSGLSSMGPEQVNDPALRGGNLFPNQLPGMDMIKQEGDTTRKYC

Structure (SMILES)	inhibition [1]	inhibition [2]
COc1cccc(Nc2nc(NCCO)c3ccccc3n2)c1	-14.1%	31.5%
CC(C)c1nc(N2CCOCC2)c(C#N)c2c1CCC2	-15.7%	4.3%
O=S(=O)(c1ccc(NC(=S)NCc2ccncc2)cc1)N1CCCCC1	15.6%	0.63%
COc1cccc(/C=N/NC(=O)c2cc(-c3ccccn3)nc3ccccc23)c1O	9.38%	19.8%
CN1CCN(c2ccc(NC(=O)c3cc(S(N)(=O)=O)ccc3N3CCOCC3)cc2)CC1	-1.08%	-8.5%
CCOC(=O)C1=C[C@@H](C(C)(C)C)N(S(=O)(=O)c2ccc(C)cc2)[C@H]1c1ccc(Cl)c(Cl)c1	7.53%	17.4%
O=c1c(Br)ccc(Br)cc1Br	97.7% (active)	99.4% (active)
Cc1c(CCC(=O)N[C@@H](C)C(=O)O)c(=O)oc2c(C)c3oc4c(c3cc12)CCCC4	25%	27.4%
Cn1nnnc1Sc1ncnc2scc(-c3ccc(Cl)cc3)c12	18.1%	42.2%
CCCCOc1ccc(C2(C)NC(=O)NC2=O)cc1 (centres undefined)	-7.32%	-2.28%
Cc1cc(OCC(=O)Nc2ccncc2)cc(C)c1Cl	4.55%	11.3%
Cc1cc(C)cc(C(=O)NC(=S)Nc2ccc(-c3cc4ccccc4oc3=O)cc2)c1	-8.51%	46.7% (active)
